Screening results from PubChem BioAssay.
Shown are actives, neighbours in structure and some others; about 32% of the full set was active somewhere.
CYP2C9 activ: activators of human CYP2C9; P11712; recombinant CYP2C9, luciferin-H conversion, luminescence; stronger effect = higher value; factor 1 = untreated enzyme, 0 = blocked; activation factor at 5 µM; hit rate 1.4% among 96,000;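 active = activation factor of 2 or more for CYP2C9 at a 5 µM dose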;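 note: 0 = sulfaphenazole-blocked wells and 1 = vehicle-only wells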
CYP2C9 inhib: human CYP2C9 inhibition; P11712; CYP2C9 Supersomes, luciferin-H conversion, luminescence; inhibition, % at 5 µM; hit rate 20% among 96,000; AID 777;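 active = blocking of liver enzyme CYP2C9 beyond about 50% at 5 µM, limit read from the data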
PostGolgi yeast: growth inhibition of a yeast mutant, post-Golgi transport screen | post-Golgi transport phenotypic cell assay | inhibition, % at 10 µM | hit rate 0.9% among 98,000 | AID 739;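 note: yeast cells grown in 1536-well plates; yeast grown about 18 h at 30C before absorbance read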
CYP2C19 inh: human CYP2C19 inhibition; CYP2C19 Supersomes, luciferin-H EGE luminescence, 30 min; inhibition, % at 5 µM; hit rate 21% among 96,000; AID 778;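 active = CYP2C19 inhibition above a set limit at 5 µM in the primary screen, cut at about 50% in these data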;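 note: plate controls were negative control wells for no effect and 2.5 mM tranylcypromine positive control for full effect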
Target sequence (P33261 whole entry, looked up): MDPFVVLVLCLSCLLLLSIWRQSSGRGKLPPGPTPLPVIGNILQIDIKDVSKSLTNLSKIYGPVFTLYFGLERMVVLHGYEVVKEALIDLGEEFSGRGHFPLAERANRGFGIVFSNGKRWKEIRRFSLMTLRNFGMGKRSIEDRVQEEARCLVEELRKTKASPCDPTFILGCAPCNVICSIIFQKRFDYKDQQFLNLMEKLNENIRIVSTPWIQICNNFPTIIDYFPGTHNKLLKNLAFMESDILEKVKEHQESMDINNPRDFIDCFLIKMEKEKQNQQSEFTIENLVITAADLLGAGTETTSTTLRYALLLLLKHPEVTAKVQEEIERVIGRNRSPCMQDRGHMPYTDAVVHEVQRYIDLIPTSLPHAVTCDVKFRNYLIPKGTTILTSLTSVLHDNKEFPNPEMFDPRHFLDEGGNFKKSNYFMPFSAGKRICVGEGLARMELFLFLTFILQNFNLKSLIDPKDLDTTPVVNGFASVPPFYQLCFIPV
CYP2C19 act: cytochrome P450 2C19 (human) activation | recombinant CYP2C19, luciferin-H EGE luminescence; stronger effect = higher value; 0 = fully inhibited enzyme, 1 = untreated enzyme | 96,000 tested, under 10 active | activation factor at 5 µM | P33261 | AID 1025;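 active = activation factor of at least 2 at 5 µM in the primary screen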;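 note: 0 = wells with 2.5 mM tranylcypromine and 1 = vehicle-only wells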
PostGolgi ctrl: inhibits growth of the yeast control strain; AID 738; hit rate 5% among 98,000; inhibition, % at 10 µM; efflux-deficient yeast background strain, growth absorbance A615, 16 h
The depositor's hits bear a star. Cut-off read from the data, not from the text of the source, unless noted: active = inhibition above about 30%; inactive = the rest.

`Cc1ccc(N=C2SCCCN2C(=O)c2ccco2)cc1Cl` gave CYP2C9 activ 0.9, CYP2C9 inhib 12, PostGolgi yeast 0, CYP2C19 inh 21, CYP2C19 act 0.8 and PostGolgi ctrl 19.
Screening C=CCn1c(SCC(=O)NCC(=O)OCC)nnc1-c1cccc(OC)c1 returned CYP2C9 activ 1.1, CYP2C9 inhib -7, PostGolgi yeast 1, CYP2C19 inh 1, CYP2C19 act 1 and PostGolgi ctrl 12.
Screening CCN1C(=O)/C(=C\N2CCCCCC2)SC1=S returned CYP2C9 activ 0.9, CYP2C9 inhib 14, PostGolgi yeast 11, CYP2C19 inh 56*, CYP2C19 act 0.4 and PostGolgi ctrl 19.
Screening O=C(CCCn1c(=O)[nH]c2ccsc2c1=O)N1CCN(c2ccccn2)CC1 returned CYP2C9 activ 0.8, CYP2C9 inhib 18, PostGolgi yeast 16, CYP2C19 inh 1, CYP2C19 act 1 and PostGolgi ctrl 9.
`O=C(NCc1cccnc1)c1ccc(CS(=O)(=O)c2ccc(Cl)cc2)o1` gave CYP2C9 activ 0.1, CYP2C9 inhib 93*, PostGolgi yeast -3, CYP2C19 inh 100*, CYP2C19 act 0 and PostGolgi ctrl 6.
CCSC1=C(C#N)C(c2ccc(F)cc2)CC(=O)N1 (stereo unspecified) was read as CYP2C9 activ 0.9, CYP2C9 inhib 10, PostGolgi yeast 0, CYP2C19 inh 38, CYP2C19 act 0.6 and PostGolgi ctrl 10.
Screening CCC(Oc1ccc2c(c1)C(=O)CC(C)(C)O2)C(=O)NCCN1CCCCCC1 (stereo unspecified) returned CYP2C9 activ 0.8, CYP2C9 inhib 23, PostGolgi yeast -3, CYP2C19 inh 22, CYP2C19 act 0.8 and PostGolgi ctrl 5.
For Cc1cccc(NC(=O)c2cc(S(=O)(=O)c3ccccc3)ccc2Cl)c1 the results were CYP2C9 activ 0.1, CYP2C9 inhib 94*, PostGolgi yeast 4, CYP2C19 inh 80*, CYP2C19 act 0.2 and PostGolgi ctrl 8.
O=C(O)c1cc(NCc2c(F)cccc2Cl)ccc1N1CCOCC1 was read as CYP2C9 activ 0.7, CYP2C9 inhib 25, PostGolgi yeast -9, CYP2C19 inh -5, CYP2C19 act 1 and PostGolgi ctrl -2.
`Cc1ccc(C)c(-n2nnnc2SCC(=O)Nc2cccc(-c3nnc4n3CCCCC4)c2)c1` gave CYP2C9 activ 0.6, CYP2C9 inhib 42, PostGolgi yeast 1, CYP2C19 inh 18, CYP2C19 act 0.8 and PostGolgi ctrl 1.
For Cc1cccc(NC(=O)CN2C(=O)N/C(=C/c3cc(C)n(C(C)C)c3C)C2=O)c1 the results were CYP2C9 activ 0.3, CYP2C9 inhib 71*, PostGolgi yeast 1, CYP2C19 inh 39, CYP2C19 act 0.6 and PostGolgi ctrl 2.
`Cc1ccc(CNC(=O)C2CCCN(S(=O)(=O)c3c(C)noc3C)C2)cc1` (stereo unspecified) gave CYP2C9 activ 1, CYP2C9 inhib -4, PostGolgi yeast -2, CYP2C19 inh -13, CYP2C19 act 1.1 and PostGolgi ctrl -2.
COc1ccccc1C1CN(c2ccc(F)cc2F)N=C1c1cccs1 (stereo unspecified) was read as CYP2C9 activ 0.1, CYP2C9 inhib 91*, PostGolgi yeast 2, CYP2C19 inh 70*, CYP2C19 act 0.3 and PostGolgi ctrl -4.
For CCOc1ccc(-c2nc(C#N)c(NC3CC3)o2)cc1 the results were CYP2C9 activ 0.8, CYP2C9 inhib 25, PostGolgi yeast 9, CYP2C19 inh 69*, CYP2C19 act 0.3 and PostGolgi ctrl -1.
For COc1cccc(/C=N/Nc2snc(SC)c2C#N)c1 the results were CYP2C9 activ 0.3, CYP2C9 inhib 66*, PostGolgi yeast 0, CYP2C19 inh 30, CYP2C19 act 0.7 and PostGolgi ctrl 5.
Screening CC(CNC(=O)C1CCCCC1C(=O)O)c1ccccc1 (stereo unspecified) returned CYP2C9 activ 0.9, CYP2C9 inhib 8, PostGolgi yeast 19, CYP2C19 inh -7, CYP2C19 act 1.1 and PostGolgi ctrl -2.
Screening O=C(CSc1oc(-c2cccs2)nc1S(=O)(=O)c1ccc(F)cc1)NCC1CCCO1 (stereo unspecified) returned CYP2C9 activ 0.5, CYP2C9 inhib 50, PostGolgi yeast -5, CYP2C19 inh 64*, CYP2C19 act 0.4 and PostGolgi ctrl 15.
COc1ccccc1C(c1nnnn1CCc1ccccc1)N1CCCCCC1 (stereo unspecified) was read as CYP2C9 activ 0.6, CYP2C9 inhib 38, PostGolgi yeast -3, CYP2C19 inh 15, CYP2C19 act 0.8 and PostGolgi ctrl 3.
Cc1ccc(-c2cc(C(F)F)n3ncc(C(=O)N4CCN(c5ccccn5)CC4)c3n2)cc1 was read as CYP2C9 activ 0.4, CYP2C9 inhib 57*, PostGolgi yeast 10, CYP2C19 inh 46, CYP2C19 act 0.5 and PostGolgi ctrl 28.
For COc1ccc(OCC(=O)N2CCN(C(=O)c3cccc4ccccc34)CC2)cc1 the results were CYP2C9 activ 1, CYP2C9 inhib 3, PostGolgi yeast -5, CYP2C19 inh 2, CYP2C19 act 1 and PostGolgi ctrl 12.
Screening CCc1nnc(NC(=O)CSc2nc(C)c3c(c2C#N)CCCC3)s1 returned CYP2C9 activ 1.3, CYP2C9 inhib -31, PostGolgi yeast 8, CYP2C19 inh -16, CYP2C19 act 1.2 and PostGolgi ctrl 18.
For O=C(Nc1nccs1)c1cccc(S(=O)(=O)N2CCCCC2)c1 the results were CYP2C9 activ 0.3, CYP2C9 inhib 68*, PostGolgi yeast 2, CYP2C19 inh 94*, CYP2C19 act 0.1 and PostGolgi ctrl -2.
Cc1nn2c(NCC(C)C)c3c(nc2c1-c1ccccc1)CCC3 was read as CYP2C9 activ 0.8, CYP2C9 inhib 17, PostGolgi yeast -8, CYP2C19 inh 6, CYP2C19 act 0.9 and PostGolgi ctrl 5.
CCn1c(=O)cc(SCC(=O)NCc2ccc(C)cc2)c2ccccc21 was read as CYP2C9 activ 1.7, CYP2C9 inhib -68, PostGolgi yeast 15, CYP2C19 inh 47, CYP2C19 act 0.5 and PostGolgi ctrl 22.
Screening COc1ccc(CC(=O)N2CCN(c3ccccn3)CC2)cc1OC returned CYP2C9 activ 0.9, CYP2C9 inhib 7, PostGolgi yeast 5, CYP2C19 inh 52*, CYP2C19 act 0.5 and PostGolgi ctrl 20.
Screening Cc1cc(=O)oc2cc(OCC(=O)OCC(=O)N3CCc4ccccc43)ccc12 returned CYP2C9 activ 1.1, CYP2C9 inhib -9, PostGolgi yeast 5, CYP2C19 inh 6, CYP2C19 act 0.9 and PostGolgi ctrl 2.
For COCCCNC(=O)CCc1nc(-c2ccccc2)no1 the results were CYP2C9 activ 1.1, CYP2C9 inhib -14, PostGolgi yeast -2, CYP2C19 inh 5, CYP2C19 act 1 and PostGolgi ctrl 8.
Screening Cc1cc2nnc(SC3CCCCN(C(=O)c4ccc(F)cc4)C3=O)n2c2ccccc12 (stereo unspecified) returned CYP2C9 activ 0.7, CYP2C9 inhib 29, PostGolgi yeast 2, CYP2C19 inh 84*, CYP2C19 act 0.2 and PostGolgi ctrl 23.
